Results published in the supplement of paper PMC10037445.
Over roughly 2,900 compounds, “NF-kB SEAP reporter activity, fold change vs agonist alone” has its median near 0.99; the highest 2% begin near 2.6. What follows is part of a selection rich in the highest values, with near analogues and random picks from the rest.

How the values were obtained:
[1] = tested on: RAW-Dual; assay: NF-kB SEAP reporter activity, fold change vs agonist alone; cytotoxicity flag (confluency mask): not cytotoxic; higher = enhanced NF-kB activity
How it was run: (§1)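 RAW-Dual macrophages (50,000 cells/well in DMEM, 384-well plates) received 50 nL of library stock by pin tool, then a PRR agonist 1 h later, and were kept at 37 °C, 5% CO2. After 20 hours, supernatant was read for IRF by QuantiLuc luminescence and for NF-κB by QuantiBlue absorbance at 620 nm. Reporter activity is fold change over agonist-alone wells. Cytotoxic wells had IncuCyte confluency below 70% of agonist controls in both mask sets.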

[2] = tested on: RAW-Dual; assay: NF-kB SEAP reporter activity, fold change vs agonist alone; higher = enhanced NF-kB activity; conditions: library stock concentration (final ~1000-fold dilution): 10 mM
How it was run: as §1

[3] = tested on: RAW-Dual; assay: NF-kB SEAP reporter activity, fold change vs agonist alone; cytotoxicity flag (confluency mask): cytotoxic (confluency <70% of control); higher = enhanced NF-kB activity
How it was run: as §1

[4] = agonist: ODN 1826 (TLR9) 0.5 ug/mL
[5] = agonist: Pam2CSK4 (TLR2/6) 0.1 ug/mL
[6] = agonist: Pam3CSK4 (TLR2/1) 0.1 ug/mL
[7] = cytotoxicity flag (confluency mask): not cytotoxic, agonist: Imiquimod (TLR7) […]
[8] = cytotoxicity flag (confluency mask): not cytotoxic, agonist: MPLA (TLR4) […]

In the case of CC12CC(O)C3CC1(O[C@@H]1O[C@H](CO)[C@@H](O)[C@H](O)[C@H]1O)C3(COC(=O)c1ccccc1)C(=O)O2 (some centres undefined) (library stock concentration (final ~1000-fold dilution): 10 mM), the “NF-kB SEAP reporter activity” value ([1]; agonist: LPS (TLR4) 0.1 ug/mL) is reported as 1.24, the “NF-kB SEAP reporter activity” value [1, 4] is reported as 1.12 and the “NF-kB SEAP reporter activity” value [1, 5] is reported as 1.1. The “NF-kB SEAP reporter activity” value [1, 6] was 1.06.

In the case of CC12CC(O)C3CC1(O[C@@H]1O[C@H](CO)[C@@H](O)[C@H](O)[C@H]1O)C3(COC(=O)c1ccccc1)C(=O)O2 (some centres undefined), the “NF-kB SEAP reporter activity” value [2, 7] is reported as 1.03 and the “NF-kB SEAP reporter activity” value [2, 8] is reported as 1.03.

CNCCCC1c2ccccc2C=Cc2ccccc21.Cl (library stock concentration (final ~1000-fold dilution): 10 mM) was tested, and the “NF-kB SEAP reporter activity” value ([3]; agonist: LPS (TLR4) 0.1 ug/mL) was 0.947, the “NF-kB SEAP reporter activity” value [3, 4] was 0.644 and the “NF-kB SEAP reporter activity” value [3, 5] was 0.63. For the same compound, the “NF-kB SEAP reporter activity” value [3, 6] was 0.687.

In the case of CNCCCC1c2ccccc2C=Cc2ccccc21.Cl, the “NF-kB SEAP reporter activity” value ([2]; cytotoxicity flag (confluency mask): cytotoxic (confluency <70% of control), agonist: Imiquimod (TLR7) […]) is reported as 1.28 and the “NF-kB SEAP reporter activity” value ([2]; cytotoxicity flag (confluency mask): cytotoxic (confluency <70% of control), agonist: MPLA (TLR4) […]) is reported as 1.62.

In the case of O=C(CCNNC(=O)c1ccncc1)NCc1ccccc1, the “NF-kB SEAP reporter activity” value [2, 7] is reported as 0.939 and the “NF-kB SEAP reporter activity” value [2, 8] is reported as 1.

In the case of CCCCNc1ccc(C(=O)OCCN(C)C)cc1.Cl (library stock concentration (final ~1000-fold dilution): 10 mM), the “NF-kB SEAP reporter activity” value ([1]; agonist: LPS (TLR4) 0.1 ug/mL) is reported as 1.38, the “NF-kB SEAP reporter activity” value [1, 4] is reported as 0.759 and the “NF-kB SEAP reporter activity” value [1, 5] is reported as 1.13. The “NF-kB SEAP reporter activity” value [1, 6] was 1.17.

In the case of O=C(CCNNC(=O)c1ccncc1)NCc1ccccc1 (library stock concentration (final ~1000-fold dilution): 10 mM), the “NF-kB SEAP reporter activity” value ([1]; agonist: LPS (TLR4) 0.1 ug/mL) is reported as 0.997, the “NF-kB SEAP reporter activity” value [1, 4] is reported as 1.03 and the “NF-kB SEAP reporter activity” value [1, 5] is reported as 0.962. For the same compound, the “NF-kB SEAP reporter activity” value [1, 6] was 0.955.

With CCCCNNC(=O)c1ccc(Br)cc1 the “NF-kB SEAP reporter activity” value [2, 7] was 1.95 and the “NF-kB SEAP reporter activity” value [2, 8] was 2.28.

With CCCCNc1ccc(C(=O)OCCN(C)C)cc1.Cl the “NF-kB SEAP reporter activity” value [2, 7] was 0.843 and the “NF-kB SEAP reporter activity” value [2, 8] was 1.04.

In the case of CCCCNNC(=O)c1ccc(Br)cc1 (library stock concentration (final ~1000-fold dilution): 10 mM), the “NF-kB SEAP reporter activity” value ([1]; agonist: LPS (TLR4) 0.1 ug/mL) is reported as 3.15, the “NF-kB SEAP reporter activity” value [1, 4] is reported as 2.18 and the “NF-kB SEAP reporter activity” value [1, 5] is reported as 0.64. The “NF-kB SEAP reporter activity” value [1, 6] was 0.656.

CS(=O)(=O)n1cc2c(n1)CN(C1COC(c3cc(F)ccc3F)C(N)C1)C2 (centres undefined) was tested, and the “NF-kB SEAP reporter activity” value [2, 7] was 0.931 and the “NF-kB SEAP reporter activity” value [2, 8] was 1.03.

For CS(=O)(=O)n1cc2c(n1)CN(C1COC(c3cc(F)ccc3F)C(N)C1)C2 (centres undefined) (library stock concentration (final ~1000-fold dilution): 10 mM), the “NF-kB SEAP reporter activity” value ([1]; agonist: LPS (TLR4) 0.1 ug/mL) was 1.1, the “NF-kB SEAP reporter activity” value [1, 4] was 0.91 and the “NF-kB SEAP reporter activity” value [1, 5] was 1. The “NF-kB SEAP reporter activity” value [1, 6] was 0.974.

In the case of Cc1ccc(-n2nc(C(C)(C)C)cc2NC(=O)Nc2ccc(OCCN3CCOCC3)c3ccccc23)cc1 (library stock concentration (final ~1000-fold dilution): 10 mM), the “NF-kB SEAP reporter activity” value ([1]; agonist: LPS (TLR4) 0.1 ug/mL) is reported as 0.477, the “NF-kB SEAP reporter activity” value [1, 4] is reported as 0.449 and the “NF-kB SEAP reporter activity” value [1, 5] is reported as 0.129. For the same compound, the “NF-kB SEAP reporter activity” value [1, 6] was 0.226.

In the case of O=C(NCCN1CCOCC1)c1ccc(Cl)cc1 (library stock concentration (final ~1000-fold dilution): 10 mM), the “NF-kB SEAP reporter activity” value ([1]; agonist: LPS (TLR4) 0.1 ug/mL) is reported as 1.32, the “NF-kB SEAP reporter activity” value [1, 4] is reported as 1.86 and the “NF-kB SEAP reporter activity” value [1, 5] is reported as 1.18. The “NF-kB SEAP reporter activity” value [1, 6] was 1.17.

For Cc1ccc(-n2nc(C(C)(C)C)cc2NC(=O)Nc2ccc(OCCN3CCOCC3)c3ccccc23)cc1, the “NF-kB SEAP reporter activity” value [2, 7] was 0.455 and the “NF-kB SEAP reporter activity” value [2, 8] was 0.804.

With O=C(Cc1ccc(-c2ccc(OCCN3CCOCC3)cc2)cn1)NCc1ccccc1 the “NF-kB SEAP reporter activity” value [2, 7] was 2.63 and the “NF-kB SEAP reporter activity” value [2, 8] was 2.26.

O=C(NCCN1CCOCC1)c1ccc(Cl)cc1 was tested, and the “NF-kB SEAP reporter activity” value [2, 7] was 1.74 and the “NF-kB SEAP reporter activity” value [2, 8] was 1.82.

With O=C(Cc1ccc(-c2ccc(OCCN3CCOCC3)cc2)cn1)NCc1ccccc1 (library stock concentration (final ~1000-fold dilution): 10 mM) the “NF-kB SEAP reporter activity” value ([1]; agonist: LPS (TLR4) 0.1 ug/mL) was 4.55, the “NF-kB SEAP reporter activity” value [1, 4] was 3.36 and the “NF-kB SEAP reporter activity” value [1, 5] was 2. The “NF-kB SEAP reporter activity” value [1, 6] was 2.39.
